From the OligoGym collection

target: IREB2; assay: pooled miR-30 sensor sort-seq; sequence = guide strand; conditions: shRNA
Also: reference of the scale not given here.

Sequence | sensor-assay potency score (higher = more potent)
TGTCACAGCAACTCTATCCTGA | 0.64
TAAAGTAAGAGAAACTGGCAGA | -0.195
TAAAATTCCACAGGTAACCAAA | -1.05
TATTGTAGTTCGATCAACTATA | -0.8
TTCATCATCATTTACATCCATG | -0.574

target: IRF2; assay: as above; conditions: shRNA

Sequence | sensor-assay potency score (higher = more potent)
TTTGCCTTCAATATTCCTCTTC | 0.432
TATCAGTCGTTTCGCTTTCTGC | -0.797
TTCTGCATAGGAAGACACGGGG | -0.312
AATCTCTTGATTCTCAATGTTG | -1.2
TACAACTTGGCAAATGTCTGGC | 0.449
TTGCTCTCCTCTTTGATGGTGA | -0.593
TTCAATATTCCTCTTCCGCCAG | -0.844
TTTCTGCATAGGAAGACACGGG | -0.335
TTTCTTTATGCTTTTATCCTTG | -0.739
TTTCCTTTCTTAGAAGGCCGTT | -0.36
TCTTGATTCTCAATGTTGCTGT | 0.147

target: IRX2; assay: as above; conditions: shRNA

Sequence | sensor-assay potency score (higher = more potent)
ATGGCTAGCATGATCTTCTCGC | -0.31
ATCTTCGCTTTTGTTTCTCGGG | -1.09
TTCTTGGGCTCGTAGCCGCCGC | -1.6
TCTTCGCTTTTGTTTCTCGGGG | -0.791
TCCTCGTCCTCATCTTCGCTTT | -1.22
TAGTTTGTGTAGTTGCCGTAGA | 0.0957
TTGTCCTTGCACTCCGAGCCCG | -1.01
TCTTTCTTGGGCTCGTAGCCGC | -1
TACTTGTCCTTGCACTCCGAGC | -1.54
TTGTCGGGACTCTCGTCCTTGC | -0.88
TTCGCTTTTGTTTCTCGGGGCC | -0.0873
TGTCCTTGCACTCCGAGCCCGA | -0.973

target: ISLR2; assay: as above; conditions: shRNA

Sequence | sensor-assay potency score (higher = more potent)
TGAGCGTACTTGTCCACGCAGG | -1.13
TTGACGCCTTCCTCTACGCGGG | -1.19
TTGAGCTCTGCGCTCTGGTTGA | -0.693
TTGCGCAGGTCGCTCCACGGAA | -1.26
TTTGTAAGCGCAGTCCGCGAAC | -1.25
TAGCGCACCGAGTGCGTCCCGG | -1.05
TTGAAAACAACGAAAACAGGAA | -0.395
TTTGGAACTAAAAACTAGGGGT | 0.382
TTGTCAGGGACTACACGCCGGG | -0.648
TTTCCAAAGTCTTCGCTCGTTT | -0.577
